Source: PubChem
HEK293 tox = cytotoxic compounds in HEK 293 cells; HEK 293 viability, ATP luminescence (CellTiter-Glo), 48-72 h; Potency, µM (series often up to 115 µM), without a hit: at the top dose activity change, negative = cytotoxicity, actives largely listed as inhibitors; 94,000 compounds, 6.6% hits; note: nearly all actives have a fitted effect of over 60% in size
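250 HEK 293 cells/well; compound by pintool; incubated 48 or 72 hr at 37 degree Celsius; CellTiter-Glo added, 10 min RT, luminescence imaged.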
GPT2 inhibitor = GPT2 alanine aminotransferase inhibition; Q8TD30; Recombinant GPT2, coupled pyruvate oxidase/HRP Amplex Red fluorescence; Potency, µM (series often up to 57.7 µM), for the others: top-dose activity change, negative = inhibition, most hits filed as inhibitors; 100,000 compounds, 0.25% hits; AID 1671188; note: nearly all actives have a fitted effect of over 60% in size
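Inhibition is scored from Amplex Red fluorescence generated when pyruvate oxidase and HRP act on pyruvate released by GPT2. Reactions contain 10ng/uL enzyme, 250uM a-KG and 2mM L-alanine and run 30 min at room temperature.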
Luciferase inh = blocks purified firefly luciferase enzyme activity; AID 1347043; Potency, µM (titrated, usually from 115 µM), actives largely listed as inhibitors; purified P. pyralis luciferase, luminescence, biochemical; 76,000 compounds, 2.5% hits; note: nearly all actives have a fitted effect of over 65% in size
Target sequence (P08659 whole entry, looked up): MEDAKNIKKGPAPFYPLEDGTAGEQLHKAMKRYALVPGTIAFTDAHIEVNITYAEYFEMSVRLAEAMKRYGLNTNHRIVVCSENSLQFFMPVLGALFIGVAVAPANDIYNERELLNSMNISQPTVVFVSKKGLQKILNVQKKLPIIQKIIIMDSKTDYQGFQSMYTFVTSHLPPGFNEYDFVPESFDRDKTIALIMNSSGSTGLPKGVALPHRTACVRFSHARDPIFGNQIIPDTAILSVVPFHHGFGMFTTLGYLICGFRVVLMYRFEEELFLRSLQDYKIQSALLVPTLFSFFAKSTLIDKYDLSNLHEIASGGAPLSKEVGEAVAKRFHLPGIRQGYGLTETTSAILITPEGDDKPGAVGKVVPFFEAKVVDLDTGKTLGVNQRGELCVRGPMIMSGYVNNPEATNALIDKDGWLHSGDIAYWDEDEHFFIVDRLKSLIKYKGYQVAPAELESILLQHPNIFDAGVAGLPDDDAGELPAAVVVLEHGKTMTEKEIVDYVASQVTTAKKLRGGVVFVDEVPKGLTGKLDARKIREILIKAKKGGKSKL
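Cell-free enzyme assay, 10nM P. pyralis luciferase, luciferin and ATP each at 10uM. Inhibition profiled over a 6-point titration, read as luminescence.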
3T3 cytotox = cytotoxic compounds in NIH 3T3 cells; NIH 3T3 viability, CellTiter-Glo ATP luminescence, 48-72 h; Potency, µM (doses to about 96.7 µM), without a hit: at the top dose activity change, negative = cytotoxicity, hits mostly inhibitors; 94,000 compounds, 4.3% hits; AID 1345082; note: nearly all actives have a fitted effect of over 55% in size
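Mouse fibroblast NIH 3T3 cells, 400 per well, received compound via pintool and were incubated for 48 or 72 hr prior to CellTiter-Glo ATP luminescence measurement.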
NPR1 antag = human Npr1 receptor antagonism; HEK293 hNpr1 GloSensor cGMP, ANP-stimulated luminescence; Potency, µM (titrated, usually from 46.3 µM), for the others: top-dose activity change, negative = inhibition, hits mostly inhibitors; 76,000 compounds, 1.6% hits; P16066; calls by dose curve; note: nearly all actives have a fitted effect of over 60% in size
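HEK293 cells stably expressing human Npr1 and cGMP GloSensor pGS-40F, loaded 2 h with 2% GloSensor reagent, given compound 30 min at room temperature. Luminescence read before and 20 min after 0.1 nM hNppA.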
* hit, by the source's call; i = inactive; u = inconclusive; x = no result given; ! = not active in a repeat; [ ] = remark or other dose. In the library only some 10% were active in any assay of this set; here they are far more common. Unless noted, calls come from the whole dose curve; as a rule, active = well fitted curve in the direction sought with a large enough effect; inconclusive = small, poorly fitted or top-dose-only effect, or another doubt; inactive = no such curve, though single readings can be large; an effect the other way counts as inactive or inconclusive. % is set by controls: 0 for no effect and ±100 for the full control effect; potency is the fitted concentration of half-maximal effect.

SMILES	HEK293 tox	GPT2 inhibitor	Luciferase inh	3T3 cytotox	NPR1 antag
COc1ccc(Nc2cnc3ccc(-c4ccc(OC)c(OC)c4)nn23)cc1OC	89µM*	i	u	20µM*	-4%[70.6 µM]
O=C(CNC(=O)c1ccc(-c2cnc3ccccc3c2)cc1)NCC(F)(F)F	-30%	x	x	-17%	x
COc1cc(F)ccc1-c1cnc2n[nH]c(-c3sccc3C)c2n1	45µM*	0%[88.5 µM]	i	u	-10%[70.6 µM]
CN1CCN(Cc2ccc(-c3ccc(C(C)(C)C#N)cc3)nc2)CC1	u	-17%	i	u	0%
COc1ncc(-c2cnc3[nH]cc(CC(=O)N4CCOCC4)c3c2)cn1	-18%[172 µM]	-4%[88.5 µM]	i	79µM*	4%[70.6 µM]
COC1CCN(c2ccc3nnc(-c4ccccn4)n3n2)CC1	-10%[172 µM]	i	i	50µM*	6%[70.6 µM]
Fc1ccccc1-c1cnc2n[nH]c(-c3ccc4c(c3)OCO4)c2n1	u	-1%[88.5 µM]	i	-12%[138 µM]	-21%[70.6 µM]
Cc1ccccc1C(=O)NC1CCN(c2ccc3nnc(C)n3n2)CC1	-28%	x	x	-28%	x
COc1ccc(NC(=O)Cn2cccc2-c2nc(-c3ccccc3)no2)cc1OC	32µM*	1%	i	32µM*	5%
Cc1ccc(C(=O)N2CCc3nc(-c4ccc(Cl)cc4)nc(-c4ccccc4)c3C2)cc1	50µM*!	i	u	u	0%
O=C(CCc1ccccc1)N1CCCCCC1c1nnc(-c2ccccc2)o1 (centres undefined)	u	-3%	u	u	u
Cc1ccc(NC(=O)N2CCc3c(C(=O)N(C)C)cccc32)cc1	2%	3%	16µM*	u	-1%
O=C(NC1CCNCC1)c1cc(C2CC2)nc2onc(C3CCNC3)c12 (centres undefined)	-8%	0%	x	-15%	x
COc1ccc2nc([C@H]3CCN(Cc4ccc(F)c(F)c4)C3)[nH]c2c1	u	4%[88.5 µM]	i	u	-8%[70.6 µM]
COC(=O)c1ccccc1S(=O)(=O)N1CCC(c2cc(-c3cccc(C)c3)n[nH]2)CC1	45µM*	i	i	40µM*	1%
COc1nccc(N2CC[C@@](O)(C3CCOCC3)[C@H](C)C2)c1C#N	-2%	-3%	i	-2%	6%
O=C1[C@@H]2C[C@@H](CN2Cc2ccc3c(c2)OCO3)Oc2ccccc2N1Cc1ccccn1	79µM*	i	i	u	-18%[70.6 µM]
O=C([C@@H]1OCCN(C2CC2)[C@H]1c1ccccc1)N1CCC(Cc2ccccc2)CC1	u	-8%	x	u	x
CC(C)CN1C(=O)COC[C@@H]1[C@H](O)c1ccc(NC(=O)COc2ccccc2)cc1	-15%[172 µM]	i	i	-12%[138 µM]	-2%[70.6 µM]
COc1ccccc1-c1ccc(C(=O)N2CCC(C(=O)NCc3cccc(F)c3)CC2)cc1	u	-9%	x	u	x
COc1ccc(C(=O)N2CCOCC3(CN(Cc4cc(C)cc(F)c4)C3)C2)cc1OC	8.9µM*	3%[88.5 µM]	i	u	-4%[70.6 µM]
Fc1ccccc1-c1noc(N2CCOCC2)n1	u	-3%	32µM*	-18%	-14%
COc1ccccc1-c1[nH]nc2ncc(CNc3ccccn3)nc12	u	i	i	u	-8%[70.6 µM]
CC(=O)N(C1CC1)C1CCOC2(CCN(C(=O)CCCc3ccccc3)CC2)C1 (centres undefined)	u	i	28µM*	-21%	2%
Cc1ncoc1C(=O)NCC1Cn2cccc2CN1Cc1ccccc1 (centres undefined)	u	i	i	-24%	7%
CC1CCCN1C(=O)c1cn2cc(-c3cccc(Cl)c3)n(CC3CC3)c(=O)c2n1 (centres undefined)	u	2%	i	25µM*	-9%
COc1ncccc1-c1cccc(COc2ccc3c(cnn3CC[S+](C)(=O)[O-])c2)c1	28µM*	1%[88.5 µM]	16µM*	u	35µM*
